Data from PubChem BioAssay.

Tested on: not listed separately
Assay: viability profiling in RPMI8226 myeloma cells – cell-based, resazurin fluorescence, basal, 24 h, PK04 Diversity Set, profiling panel (AID 1180);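 further: RPMI8826 multiple myeloma cell line at 5000 cells per well; test concentration not given here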
Details: higher = more signal

Row | Structure (SMILES) | z-score
1 | CN1C(=O)C2C=CC(C(O)C3CC=CCC3)N(Nc3ccccc3)C2C1=O (centres undefined) | -0.568
2 | COCCCNC(=O)[C@@]1(c2ccc([N+](=O)[O-])cc2)CC(=O)N(C2CCCCC2)[C@@H]1c1ccc(CO)cc1 | 0.946
3 | Cc1ccccc1C(O)C1C=CC2C(=O)N(c3ccccc3)C(=O)C2N1Nc1ccc(C#N)cc1 (centres undefined) | -0.0953
4 | CCOC(=O)C[C@H]1[C@H](OC(=O)Cc2ccc3c(c2)OCO3)[C@@H](NC(=O)c2ccc3ccccc3c2)c2cc(OCCCO)ccc2N1C(=O)Cc1ccc(OC)cc1 | 0.202
5 | COC(=O)[C@@]1(Cc2ccccc2CN=[N+]=[N-])N=C(c2ccc(OCCCO)cc2)O[C@H]1c1ccccc1N=[N+]=[N-] | -3.59
6 | O=C/C=C/c1ccc(/C=C/c2ccccc2)cc1 | -3.21
7 | CC(C)NC(=O)[C@@]1(Cc2ccccc2I)c2ccccc2C(=O)N(C2CCCCC2)[C@H]1c1ccc(CO)cc1 | 0.751
8 | C=CCC(OC(C)=O)[C@@H]1[C@@H](N(Cc2cccc3ccccc23)C(=O)Cc2ccc(F)cc2)c2cc(OCCCO)ccc2N1C(=O)Cc1ccc2ccccc2c1 (some centres undefined) | -1.29
9 | CCCC=C(CCC)[C@@H](NC(=O)c1ccc(C(F)(F)F)cc1)c1ccccc1 | -0.996

Target: E3 ubiquitin-protein ligase XIAP (Homo sapiens) (UniProt P98170)
Sequence (P98170 whole entry, looked up): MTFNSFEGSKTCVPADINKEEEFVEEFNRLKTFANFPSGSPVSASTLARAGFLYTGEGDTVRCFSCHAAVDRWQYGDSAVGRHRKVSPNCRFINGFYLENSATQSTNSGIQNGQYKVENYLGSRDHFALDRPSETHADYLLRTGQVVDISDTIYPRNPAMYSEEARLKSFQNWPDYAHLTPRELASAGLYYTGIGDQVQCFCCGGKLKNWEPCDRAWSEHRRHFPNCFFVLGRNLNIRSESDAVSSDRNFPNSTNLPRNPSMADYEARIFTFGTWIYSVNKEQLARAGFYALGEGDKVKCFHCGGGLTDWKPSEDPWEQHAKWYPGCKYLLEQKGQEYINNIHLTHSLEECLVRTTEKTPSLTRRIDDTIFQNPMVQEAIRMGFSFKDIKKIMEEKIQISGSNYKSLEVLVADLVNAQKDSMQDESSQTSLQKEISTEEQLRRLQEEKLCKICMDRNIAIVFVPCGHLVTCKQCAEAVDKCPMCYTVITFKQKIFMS
Assay: small molecules binding XIAP protein – biophysical, small-molecule microarray, fluorescence 635 nm, primary screen (AID 1181);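 further: score merges 667 nm emission and signal to noise over triplicate slides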
Details: higher = more signal

Row | Structure (SMILES) | composite z-score
10 | COCCOC(=O)N1C(=O)[C@@]2(c3cc(C#CC4=CCCCC4)ccc31)[C@H](C(=O)NC[C@H](O)c1ccccc1)[C@H]1C(=O)O[C@H](c3ccccc3)[C@H](c3ccccc3)N1[C@@H]2c1ccc(OCCO)cc1 | -0.26
11 | CCC#CCN(Cc1ccccc1Br)[C@H](/C=C/c1ccccc1)[C@@H](O)Cc1ccccc1 | 0.0101
12 | C=C(CCCC)/C(=C/C[C@@H](OC(=O)c1ccncc1)c1cccc(OCCO)c1)c1cc(C(=O)OC)ccc1OC | 0.137
13 | NC(=O)NCC#Cc1ccc2c(c1)[C@]1(C(=O)N2)[C@H](c2ccccc2OCCO)N2[C@H](c3ccccc3)[C@H](c3ccccc3)OC(=O)[C@H]2[C@@H]1C(=O)N1CCN(c2ncccn2)CC1 | -0.178
14 | O=C1OCC=C[C@H]2OC34C=CCN(Cc5ccccc5)C(=O)[C@H]3N(CCO)C(=O)[C@@H]4[C@@H]12 (some centres undefined) | -0.16
15 | Cc1ccc(S[C@]2(C(=O)NC(C)C)CC(=O)N(Cc3cc(C(F)(F)F)cc(C(F)(F)F)c3)[C@@H]2c2ccc(CO)cc2I)cc1 | -0.209
16 | COc1ccc(C(=O)Nc2ccc(CN3C(=O)[C@]4(O[C@H](CCn5cc(CCO)nn5)[C@@H]([Si](C)(C)c5ccc(OC)cc5)[C@@H]4C)c4ccccc43)cc2)cc1 | -0.0129
17 | COC(=O)[C@@]1(Cc2ccccc2)[C@H]2c3cc(C(=O)N4CCCC4)n(CCN4CNCC4=O)c3C[C@H]2CN1C(=O)c1ccccc1 | 0.414
18 | CCCNC(=O)[C@@H]1c2ccccc2C(=O)N(C2CCCCC2)[C@H]1c1ccc(CO)cc1 | 0.304
19 | CC(C)C[C@@H]1NC(=O)[C@H]2C[C@@H](C(=O)NCCCCCC[N+](C)(C)C)[C@@H](c3ccc(O)cc3)N2C1=O | -0.176
20 | O=C(NCc1ccccc1)[C@@]1(Cc2ccccc2)COC(c2ccc(OCCCO)cc2)=N1 | -0.217
21 | C=CCN1C(=O)[C@@]2(Cc3ccccc3)N=C(c3ccc(OCCCO)cc3)O[C@H]2c2ccccc21 | 0.212
22 | COCCCNC(=O)[C@@H]1c2ccccc2C(=O)N(CC23CC4CC(CC(C4)C2)C3)[C@H]1c1ccc(CO)cc1 | 0.03
23 | [N-]=[N+]=NCc1ccccc1[C@H]1OC(c2ccc(OCCCO)cc2)=N[C@@]1(Cc1ccccc1N=[N+]=[N-])C(=O)NCc1ccccc1 | -0.117
24 | O=C1C2C=CC(C(O)c3ccccc3)N(n3cnnc3)C2C(=O)N1Cc1ccccc1 (centres undefined) | 0.23
25 | CCCC[C@@H]1C[C@H]1[C@@H](NC(=O)c1ccccc1)c1ccccc1C(F)(F)F | -0.261
26 | COc1ccc(CCN2C(=O)[C@@]3(c4ccc([N+](=O)[O-])cc4)CC(=O)N(CC45CC6CC(CC(C6)C4)C5)[C@@H]3c3ccc(CO)cc32)cc1 | 0.0325
27 | O=C1O[C@@H](c2ccccc2)[C@@H](c2ccccc2)N2[C@@H](c3ccc(OCCO)cc3)[C@]3(C(=O)Nc4ccc(C#CCCO)cc43)[C@@H](C(=O)N3CCN(c4ncccn4)CC3)[C@H]12 | 0.19
28 | Cc1ccc(S[C@]2(C(=O)NC(C)C)CC(=O)N(C3Cc4ccccc4C3)[C@@H]2c2ccc(CO)cc2)cc1 | 0.0181
29 | O=C1O[C@H](c2ccccc2)[C@H](c2ccccc2)N2[C@H]1[C@@H](C(=O)Nc1nc3ccccc3s1)[C@]1(C(=O)Nc3ccc(C#CC4=CCCCC4)cc31)[C@H]2c1ccccc1OCCO | 0.0705
